# Screening data as filed in PubChem.
# Shown are actives, neighbours in structure and some others; about 21% of the full set was active somewhere.
# Cycloheximide cs: counter-screen hit for Shiga toxin inhibitors, cycloheximide; cell reporter, cycloheximide protein synthesis inhibition counterscreen; max response, %; hit rate 12% among 300,000; in the data active = max response mostly above about 13%, no sharp cut-off; inactive = mostly below about 14%; also: read at 38.3 µM for the half of the compounds with a filed dose; 0% is about no effect
# Shiga inhibitor: Shiga toxin inhibition; Vero cells, Shiga toxin protein synthesis inhibition reporter; inhibition, % at 38.7 µM; hit rate 9.2% among 290,000; AID 2315; in the data active = inhibition mostly above about 28%, no sharp cut-off; inactive = mostly below about 43%; also: 0% is about no effect
# NS1 inh: inhibitors of influenza NS1 protein function. Potency, µM (titrated, usually from 46.1 µM), for the others: at the top dose activity, positive = more growth. hit rate 0.4% among 270,000. AID 2326; calls by dose curve; also: potency is read from the fitted curve at half-maximal effect; actives are rising curves; nearly all actives have a fitted effect of over 50% in size
#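 Read-out: OD600 growth recovery of NS1-expressing budding yeast. Cells grown overnight at 30C in -URA glucose medium, washed, resuspended and diluted 1:100 in 2% galactose assay medium, pH 6.0. Same strain lacking NS1 served as positive control.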
# Pf growth 96h: inhibits malaria parasite growth, 96 h; P. falciparum luciferase reporter growth, 96 h; Potency, µM (highest dose often 28.7 µM), for the others: top-dose activity change, negative = inhibition, usual class: inhibitors; hit rate 6.9% among 320,000; also: potency is read from the fitted curve at half-maximal effect; % is scaled to controls: 0 for no effect and ±100 for the full control effect
#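 P. falciparum expressing integrated firefly luciferase, in erythrocytes at 2% hematocrit, 0.05% parasitemia, incubated with compounds 96 h at 37 C, 5% CO2. Growth inhibition read as loss of luminescence; two-generation exposure targets delayed-death apicoplast inhibitors.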
# Pf growth 48h: P. falciparum growth inhibition at 48 hours (one generation); P. falciparum luciferase growth in erythrocytes, 48 h; Potency, µM (series often up to 28.7 µM), for inactives: at the top dose activity change, negative = inhibition, most hits filed as inhibitors; hit rate 5.9% among 310,000; also: potency is read from the fitted curve at half-maximal effect; % is scaled to controls: 0 for no effect and ±100 for the full control effect
#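 Luminescence readout; reporter = integrated firefly luciferase in P. falciparum. RBC culture at 2% hematocrit, 0.1% parasitemia final, 37 C/5% CO2; decreased signal taken as growth inhibition.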
# Starred values were filed as active, the others as inactive; ? = inconclusive; . = not tested or not shown. Unless noted, calls follow the shape of the dose curve; as a rule, active = well fitted inhibition curve with a large enough effect; inconclusive = small, poorly fitted or top-dose-only effect, or another doubt; inactive = no such curve, though single readings can be large or run the other way.
SMILES,Cycloheximide cs,Shiga inhibitor,NS1 inh,Pf growth 96h,Pf growth 48h
CC1=C(C)CC(C(=O)Nc2ccc(C(=O)N3CCOCC3)cc2)C(C(=O)O)C1 (stereo not given),-1.4,16.2,-0.7%,4.0%,0.9%
CSC1=NNC(c2ccc(C(C)(C)C)cc2)=NN1,32.9*,96.3*,-40.8%,-26.2%,33.8%
CC1CCN(c2nc3ccc(C(=O)NCCCN4CCCCC4)cc3s2)CC1,28.3*,29.4*,-12.9%,14.1%,-13.4%
COCc1ccc(CN2CCC(CO)(CC3CCCCO3)CC2)o1 (stereo not given),0.9,2.8,7.6%,?,7.6%
CCOC(=O)CSC1=Nc2ccccc2C2=NC(CC(=O)NCc3ccccc3)C(=O)N12 (stereo not given),1.7,-11.2,6.4%,-5.6%,?
CCn1c(SCC(=O)N2CCCC(C)C2)nnc1-c1ccco1 (stereo not given),1.0,45.4,3.9%,?,12.3%
O=c1cc(CSc2ccc(Cl)cc2)nc(-c2ccccn2)[nH]1,-1.9,2.6,-95.6%,1.85µM*,2.33µM*
CCSc1ncc(Cl)c(C(=O)Nc2ccccc2)n1,4.6,-8.9,5.6%,8.28µM*,3.2%
COc1ccc2c(c1)C1=NN(/C(C)=C\C(C)=O)C(c3ccccc3)C1CC2 (stereo not given),26.3*,71.1*,-16.2%,1.2%,13.1µM*
COc1ccc(/C=C2\S/C(=N/S(=O)(=O)c3cccs3)NC2=O)cc1,-1.8,-4.5,.,11.5%,-3.8%
C=C(C)COc1ccc(-c2[nH]ncc2Oc2ccc(OC)cc2)c(O)c1,22.0*,29.5,-64.6%,?,?
Cc1cc(C(=O)NNC(=O)c2cccc(Cl)c2)no1,6.6,-4.9,0.3%,41.0%,34.1%
CC1COc2ccccc2N1S(=O)(=O)c1cc(Cl)ccc1Cl (stereo not given),-0.7,2.5,-8.7%,-8.1%,?
CN(Cc1cn(C)nc1-c1ccc(Oc2ccccc2)cc1)CC1COCCO1 (stereo not given),-2.0,2.9,-0.9%,?,?
COCCn1c(SCC(=O)Nc2cc(C(C)(C)C)nn2-c2ccccc2)nc2ccccc2c1=O,0.9,10.8,6.6%,22.5%,-10.6%
COc1cc(/C=N/NC(=O)CNc2n[nH]c(=O)[nH]c2=O)ccc1OCc1ccccc1,-2.1,-4.8,-1.1%,17.5%,-5.8%
CC(=O)c1ccc(NC(=O)CSc2nc(=O)cc(N)n2-c2ccccc2)cc1,32.8*,91.1*,-0.9%,7.5%,29.3%
CCC(C)c1ccc(NC(=O)CN(C)CC(=O)Nc2cccc(OC)c2)cc1 (stereo not given),13.4,21.2,.,?,11.7µM*
O=c1c2sccc2nc(SCc2cc(=O)n3cc(Br)ccc3n2)n1Cc1ccccn1,26.4*,93.0*,.,?,174.3%
Cc1ccccc1CC(=O)Nc1ccon1,-1.4,-8.6,22.3%,-7.7%,-6.6%
O=C(Nc1ccc(-c2cnco2)cc1)c1ccccc1,46.9*,93.0*,-6.1%,150.8%,94.1%
O=S(=O)(Nc1cccc2ccccc12)c1cccc2nonc12,-2.2,-5.4,-2.9%,-6.7%,-13.4%
CC(C)(C)NC(=O)C(c1ccco1)N(Cc1ccc(F)cc1)C(=O)c1snc(C(N)=O)c1N (stereo not given),-1.7,-14.1,-5.8%,.,?
O=C(CN1C(=O)COc2ccccc21)NCC1CCCO1 (stereo not given),-2.3,4.0,1.6%,18.1%,22.8%
CCCCCCCCCCCCCC/C(C(=O)O)=C(\C)C(=O)O,-7.6,-4.9,.,.,.
SMILES,Cycloheximide cs,Shiga inhibitor,NS1 inh,Pf growth 96h,Pf growth 48h
COc1cc(/C=N/n2cnnc2)ccc1OCCSc1ccc(C)cc1,21.6*,33.5,-16.3%,?,36.2%
Cn1cc(CN2CCCCC2C(=O)Nc2ccc(-n3cccn3)cc2)cn1 (stereo not given),0.8,-8.6,-1.0%,52.0%,19.4%
CCOc1cc(/C=N/NC(=O)c2ccc(NC(=O)C3CC3)cc2)ccc1O,-2.5,-25.5,-8.1%,-8.3%,?
Nc1nonc1-n1nnc(C(=O)N/N=C/c2cccs2)c1-c1ccc2c(c1)OCO2,4.6,15.1,-2.9%,0.294µM*,0.928µM*
Cc1ccccc1N1CCN(C(=O)c2ccc(Oc3ccc(C(F)(F)F)cn3)cc2)CC1,-2.6,-2.7,5.0%,13.1µM*,9.28µM*
COc1cccc(NC(=O)CCSc2nnc3scc(-c4ccccc4)n23)c1,-0.9,-5.7,-20.1%,0.0%,?
CC(=O)Nc1ccc(N=c2cc([N+](=O)[O-])cc(Cl)n2O)cc1,-4.8,-7.5,3.6%,-0.9%,-18.8%
Cc1cc(N2CCN(C)CC2)nc2ccc(NC(=S)N3CCCCCC3)cc12,14.9,50.7,4.2%,9.0%,?
